# About 8,600 (12%) of roughly 69,000 compounds showed an effect of 50% or more. Many of the other results were omitted from the sample, so strong results are more common in it than they were.
# Test system: Plasmodium berghei
# Assay: Screen against P. berghei liver stage (PbLuc), transformed with Luciferase, at 10uM
# Format: functional, HepG2
# Details: tested at 10 uM
row,Structure (SMILES),INHIBITION
1,CCS(=O)(=O)NCC1CCN(c2cnccn2)CC1,40%
2,Cn1cccc1C(=O)N1CCC(O)(CN2CCc3ccccc3C2)C1 (stereo not given),20.4%
3,N#Cc1nccnc1N1CCC(Cc2ccccc2)C1 (stereo not given),0.672%
4,CCOc1ccccc1N1CCN(CC2(O)CCCNC2)CC1 (stereo not given),29.2%
5,CC(C)c1ncncc1C(=O)NCCN1CCOCC1,-1.33%
6,O=C(O)c1cc(Br)cnc1OCC1CC1,14.4%
7,NC(=O)C(NC(=O)CCc1ccc(Cl)s1)c1ccccc1 (stereo not given),-19.7%
8,CCC(=O)N1CCCC1c1csc(Nc2cnccn2)n1 (stereo not given),-4.82%
9,Cc1ncc(CN2CCC(O)(c3ccccc3F)CC2)cn1,-4.675%
10,Cc1cc(NC(=O)c2ccc(F)cc2F)n(C)n1,29.3%
11,OC1(CNCCCN2CCCc3ccccc32)CNCCOC1 (stereo not given),45.9%
12,CCc1ncc2c(n1)CN(c1cc(N3CCN(C)CC3)nc(N)n1)C2,19.7%
13,c1ccc(OCC2C[C@@H]3[C@@H](C2)OCCN3Cc2ccoc2)nc1 (stereo not given in full),54.4%
14,CCC1=NC2(CCC(C(=O)Nc3ccc(F)cc3)CC2)C(=O)N1C (stereo not given),42.4%
15,CC(C)c1nccc(CN2CCCC(O)(CN(C)C)CC2)n1 (stereo not given),-3.55%
16,O=C(CCNC(=O)N1CCC(c2ccccc2)C1)N1CCCCC1 (stereo not given),-24.5%
17,Cc1ccc2c(c1)C1(CC2)CCN(c2nncs2)CC1,56.8%
18,Cc1ccc(CN(CCN(C)C)Cc2nc3ccccc3[nH]2)s1,36.5%
19,O=C(O)[C@]12CCCN(C3CCOC3)C[C@H]1CN(c1ncccn1)C2 (stereo not given in full),31.2%
20,c1ccc(-c2ccc3nc(C4CCN(CC5CC5)CC4)nn3c2)cc1,6.8%
21,CC(=O)N1CCC2(CCN(Cc3ccccn3)C2=O)C1 (stereo not given),-20.1%
22,c1ccc(CN2CCOCC3(CCN(C4CCOCC4)C3)C2)cc1 (stereo not given),50%

row,Structure (SMILES),INHIBITION
1,CCc1noc(C)c1C(=O)N1CCCC(n2nc(C)nc2C)C1 (stereo not given),-19.85%
2,Cc1cccc(N2CCN(C(=O)Cc3ccccc3O)C(C)C2)n1 (stereo not given),6.83%
3,c1cc(-c2cnccn2)cc(-c2ccn(CCN3CCCCC3)n2)c1,5.38%
4,Cc1ccc(CN2CC[C@H]3OCC[C@@]3(COCC(=O)N(C)C)C2)s1,54.8%
5,CN1CC2(CCC(C(=O)O)CC2)Oc2ccccc2C1=O (stereo not given),-4.35%
6,CC(C)(C)n1ncc(C(=O)NCCCC(N)=O)c1C(F)(F)F,26.9%
7,c1ccc2c3c([nH]c2c1)C(c1nn[nH]n1)CCC3 (stereo not given),26.4%
8,CC(C)c1nnc2n1CCN(C(=O)CN(C)Cc1ccccc1)C2,12.7%
9,Cc1nc(Nc2nccs2)cc(C2CCCN2C2CCOCC2)n1 (stereo not given),52.3%
10,CCN(Cc1ccncc1)Cc1c[nH]nc1-c1ccc(F)cc1,14.8%
11,Cc1ccc(C(=O)NCC(C)Cn2ccnc2C)c(=O)[nH]1 (stereo not given),55.5%
12,CC[C@@H](c1ccccc1)n1c(CN)n[nH]c1=O,4.48%
13,Cc1noc(C)c1-c1nc(NCCN(C)C)ncc1-c1cnccn1,-56.2%
14,Cc1cccc(COC[C@H]2CC[C@H]3[C@H](CCN3C(=O)CC3CC3)O2)n1,2.84%
15,CCOC(=O)[C@]12CCCN(Cc3nccs3)C[C@H]1CN(CC(C)C)C2,-13%
16,COc1ccc(-n2cnnc2SCC(=O)N(C)C(C)C)cn1,59.4%
17,NC(=O)c1ccc(-n2ccnc2-c2cccc(O)c2)cc1N1CCCC1,63.5%
18,CCN(CCO)C[C@@H]1CN(c2cccc(C(F)(F)F)n2)C[C@@H]1CO,3.13%
19,O=C1CCc2cc(C(=O)NCc3ccc(Cl)s3)ccc2N1,-28.6%
20,CCc1nnsc1C(=O)N1CCOC(c2nc(C(C)C)n[nH]2)C1 (stereo not given),-2.61%
21,Cc1cccc(C(=O)N(C)Cc2cc(Br)cs2)n1,37.1%
22,COCCO[C@@H]1CCN(C(=O)c2ccc[nH]2)[C@H]1Cc1cnn(C)c1,33.4%

row,Structure (SMILES),INHIBITION
1,CN1C[C@@H]2CN(C(=O)C3CCOC3)C[C@@H]2C1=O (stereo not given in full),33%
2,Cn1cnnc1C1CCN(C(=O)CCCOCc2ccccc2)CC1,43.2%
3,COc1ccccc1C(=O)NS(=O)(=O)c1cncc(Br)c1,28.3%
4,Cc1nc([C@@H]2C[C@H]3CN(Cc4ccc5c(c4)OCO5)C[C@H]3O2)no1,29.4%
5,Cc1cc(NC(=O)NCC2(O)CCCC2)ccn1,32.3%
6,Cc1cc(C)n(-c2ccc(C(=O)NCC(CO)Cc3ccco3)cc2)n1 (stereo not given),32.1%
7,COc1ccc(C(=O)N(c2ccc(OC)c(F)c2)C(C)C)cn1,75.2%
8,O=C(C1CC1)N1CCc2c(ncnc2N2CCN3CCCC3C2)C1 (stereo not given),46.6%
9,CC(=O)N1CCC2(CCCN(C(=O)c3ccccc3)C2)C1 (stereo not given),22.2%
10,CN1CCN(CCCN(C)S(=O)(=O)CC2CCCCC2)CC1,54.4%
11,Cc1cccc(O[C@H]2COCCN(Cc3sc(C)nc3C)C2)n1,-60.9%
12,COCCn1cc2c(n1)C(CNS(C)(=O)=O)OCC2 (stereo not given),-31%
13,COc1coc(CN2CCCC(CCc3ccc(F)cc3)C2)cc1=O (stereo not given),73.5%
14,O=C(CC1CNCCO1)N1CCC(c2cc(N3CCCC3)ncn2)CC1 (stereo not given),-23.2%
15,Fc1cc(Cl)cnc1N1CCCC(c2nccn2Cc2ccncc2)C1 (stereo not given),31.4%
16,CCN(CC)C(=O)c1ccn(COc2ccc(F)cc2F)n1,-3.93%
17,O=C(c1ccoc1)N1CCOCC2(CCN(C3CCOCC3)C2)C1 (stereo not given),34.4%
18,COc1cc(F)cc(NC(=O)NCc2cccc(N(C)C)n2)c1,55.3%
19,C/N=C1/c2cc3cc(OC)ccc3n2CCN1C,15.06%
20,O=C(NS(=O)(=O)c1cnn(-c2ccccc2F)c1)c1ccoc1,-17.4%
21,Cc1cc(C(=O)N2C[C@@H]3CC[C@H]2CN(C(=O)c2ccncc2)C3)cs1,38%
22,CC(C)N(CC(N)=O)Cc1cccc(Br)c1,16.6%

row,Structure (SMILES),INHIBITION
1,CC(C)OCCC(=O)NCCC(=O)N1CCN(c2ccccn2)CC1,14.2%
2,CCOC[C@@H]1CCC[C@]12CN(S(=O)(=O)c1cn(C)cn1)CCO2,35.5%
3,CC(C)c1nsc(N2CCOCC2)n1,7.3%
4,CCN(CC)Cc1cn2c(n1)CN(C(=O)Cc1ccsc1)CC2,73.6%
5,c1csc(CN2CC3(CCN(Cc4ccsc4)C3)C2)n1,0.542%
6,CCC(NC(=O)NCc1cccc(N(C)C)n1)c1ccccc1OC (stereo not given),6.83%
7,CCc1ncc(CN2CCN(c3cc(NC4CC4)nc(N)n3)CC2)cn1,-55%
8,CC(NC(=O)c1cccs1)C(=O)NS(=O)(=O)c1cccc(C#N)c1 (stereo not given),49.9%
9,O=S(=O)(C1CC1)N1CCc2ncnc(N3CCCC3)c2CC1,-17.7%
10,Cn1ccnc1SCCNC1CCN(c2nc3ccccc3s2)CC1,34.1%
11,Cc1nn(C)c(C)c1C1COCCN1c1ncncc1Br (stereo not given),57.7%
12,O=C(c1ccco1)N1CC2(CCNCC2)c2cc(Cl)ccc21,51.9%
13,O=C(O)c1ccccc1-c1cnc(CNC(=O)C2CCOCC2)nc1,-17.35%
14,CCNC(=O)N(C)C(c1ccccc1)c1ccccn1 (stereo not given),-16%
15,COCCNc1ncnc2c1CCN(C(=O)CC1CCC(=O)N1)CC2 (stereo not given),73.2%
16,CCOc1ccc(C(=O)N2CCCC2c2c(C)nn(C)c2OC)cn1 (stereo not given),-105%
17,COc1ccc(Oc2ncccc2C(F)(F)F)cc1CN1CCCC1,66.6%
18,Cc1n[nH]c(C)c1CCNC(=O)C1CCCN(CC(N)=O)C1 (stereo not given),74.4%
19,Cc1cnn(C2CCCN(C(=O)c3cccc4c3OCO4)C2)c1 (stereo not given),56.6%
20,O=C(N1CCC2(CC1)[C@H](O)C[C@@H]2O)C1(c2ccccc2F)CC1,25.9%
21,CCOc1ncccc1CNC(=O)NC1CCOc2ccccc21 (stereo not given),52.5%
22,CC(Cn1cccn1)NC(=O)N1CCCN(Cc2cccs2)CC1 (stereo not given),14.4%

row,Structure (SMILES),INHIBITION
1,OC(COCc1ccccc1)CSc1nnc(C2CC2)n1C1CC1 (stereo not given),52.8%
2,CCCC(=O)N(C)c1cc(C#N)c2ccccc2n1,-31.7%
3,COc1cccc(CCC2CCCCN2)c1 (stereo not given),36%
4,CCNc1nc(C)c(C(=O)N2CCC(C(O)Cc3ccccc3)CC2)s1 (stereo not given),53.9%
5,O=C([C@@H]1CCO[C@@H]2CCN(Cc3ccco3)C[C@H]21)N1CCCCO1,29.8%
6,O=C(c1ccc(N2CCCCCC2)nn1)N1CCc2ccccc21,-30%
7,COCC(=O)N1CCc2nc(C(=O)N(C)C)sc2CC1,-6.46%
8,CN(C)c1cccc(CNC(=O)Nc2cc(C#N)ccc2Cl)n1,15.8%
9,CC1CCN(CCNC(=O)c2ccn(-c3ccc(F)cc3)n2)CC1,-43.5%
10,CN1CCCN(C(=O)c2csc3nc(-c4ccc(Cl)cc4)cn23)CC1,43.6%
11,COCC(=O)N1CCCC1c1nc(O)cc(C(C)C)n1 (stereo not given),0.301%
12,CN1CCN(C2COC3(CCN(Cc4cccs4)CC3)C2)CC1 (stereo not given),1.94%
13,O=C(CCc1cccnc1)N1CCC(c2cnccn2)CC1,15.9%
14,CC(=O)CSc1nc2c(cnn2CCO)c(=O)[nH]1,-8.41%
15,Cc1ccc(CN2CCc3ncnc(C4CCOC4)c3CC2)s1 (stereo not given),-31.6%
16,Cc1nc(C)n(C2CCCN(C(=O)c3c[nH]c(C(C)C)n3)C2)n1 (stereo not given),40.9%
17,Cc1cnn(CC(C)NCc2ccc(OCc3nccn3C)cc2)c1 (stereo not given),-34%
18,CCN1CCCCC1C(=O)N1CCN(C(=O)OC)CC1 (stereo not given),29.9%
19,Cc1csc(N2CCN(C(=O)C3(C#N)CCCCC3)CC2)n1,24.635%
20,Cc1nn(C)c(C)c1C1CCCN1C(=O)c1ccc2c(c1)OCCO2 (stereo not given),-45.9%
21,COCCN(C)C[C@H]1C[C@H](CO)CN(C(=O)c2ccn(C)c(=O)c2)C1,11.7%
22,Cc1ccccc1OCCN1CCN(Cc2cnn(CCO)c2)CC1,30.45%
